NCOA2 inhibitor: inhibition of GAL4-SRC2 driven luciferase reporter, primary screen, SRC2 inhibitor project, cell-based, luminescence | inhibition, % at 9 µM | HEK293 GAL4-SRC2 luciferase reporter | hit rate 0.17% among 370,000 | Nuclear receptor coactivator 2 (Homo sapiens), Q15596;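 active = inhibition above the mean inhibition of all tested compounds plus 3 SD, set per campaign, cut at about 52% in these data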;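 also: 0% = DMSO treated cells and 100% = cells given Gossypol at 36 µM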
NR5A2 inv ag: LRH-1 (NR5A2) inverse agonists, primary screen, cell-based, luminescence, HEK293T, StAR-luciferase reporter; inhibition, % at 3.6 µM; hit rate 0.13% among 360,000; Nuclear receptor subfamily 5 group A member 2 (Homo sapiens), O00482; AID 602396, 2012; LRH-1 transfected, 24 h;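 active = inhibition above the mean inhibition of all tested compounds plus 3 SD, cut at about 73% in these data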;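 also: 0% = DMSO wells and 100% = reporter-only cells lacking LRH-1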
Target sequence (O00482 whole entry, looked up): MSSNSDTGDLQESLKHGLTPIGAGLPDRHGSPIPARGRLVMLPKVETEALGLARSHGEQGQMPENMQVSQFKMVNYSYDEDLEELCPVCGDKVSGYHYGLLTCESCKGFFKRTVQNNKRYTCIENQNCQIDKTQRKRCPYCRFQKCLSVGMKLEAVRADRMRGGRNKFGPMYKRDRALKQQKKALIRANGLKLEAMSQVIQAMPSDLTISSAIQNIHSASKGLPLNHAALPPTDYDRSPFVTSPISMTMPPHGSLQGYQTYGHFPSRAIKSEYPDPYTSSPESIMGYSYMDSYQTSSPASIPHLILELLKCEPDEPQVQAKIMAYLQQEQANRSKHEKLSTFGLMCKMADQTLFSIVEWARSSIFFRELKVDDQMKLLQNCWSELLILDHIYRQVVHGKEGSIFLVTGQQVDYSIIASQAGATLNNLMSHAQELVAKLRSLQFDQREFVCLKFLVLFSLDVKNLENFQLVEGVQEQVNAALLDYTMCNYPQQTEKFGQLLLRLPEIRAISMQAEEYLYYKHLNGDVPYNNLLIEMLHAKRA
NCOA1 inh: SRC1 coactivator transcriptional activity inhibitors, primary screen, cell-based, luminescence; Nuclear receptor coactivator 1 (Homo sapiens), Q15788; HEK293 GAL4-SRC1 luciferase reporter; inhibition, % at 3.6 µM; hit rate 0.12% among 360,000; AID 588354, 2011;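 active = inhibition above the campaign mean plus 3 SD, with each screening campaign given its own cutoff, cut at about 60% in these data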;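 also: 0% = DMSO treated cells and 100% = gossypol at 36 µM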
NR2F2 inh: NR2F2 transcriptional activity inhibitors, primary screen, cell-based, luciferase reporter, HEK293T, luminescence; AID 686940, 2013; HEK293T NGFI-A luciferase reporter; inhibition, % at 8.6 µM; COUP transcription factor 2 (Homo sapiens), P24468; hit rate 0.7% among 370,000;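 active = inhibition above a per-plate cutoff, mean inhibition of test wells between control levels plus 3 SD, cut at about 38% in these data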;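 also: cells cotransfected with COUP-TFII expression vector driving the NGFI-A reporter; 0% = median of COUP-TF2 test wells and 100% = reporter-only cells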
NCOA3 inh: SRC3 coactivator transcriptional activity inhibitors, primary screen, cell-based, luminescence | Nuclear receptor coactivator 3 (Homo sapiens), Q9Y6Q9 | inhibition, % at 3.6 µM | HEK293 GAL4-SRC3 luciferase reporter | hit rate 0.17% among 360,000;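 active = inhibition above a per-campaign cutoff, the mean of all compounds plus 3 SD, cut at about 60% in these data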;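 also: 0% = DMSO-treated cells and 100% = gossypol-treated cells at 36 µM; higher means less SRC3-driven luciferase light from the GAL4 reporter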
Gli-Sufu block: Gli-Sufu pathway antagonists, primary screen, luciferase luminescence, Sufu-KO-LIGHT cells, uHTS. Sufu-KO-LIGHT fibroblasts, Gli luciferase reporter luminescence. inhibition, % at 5 µM. hit rate 0.74% among 340,000;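 active = inhibition above about 55%, limit read from the data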;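 also: 0% = DMSO-treated cells and 100% = wells with medium but no cells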
Gli antag conf: Gli-SUFU pathway antagonists, confirmation, single concentration, luciferase luminescence, Sufu-KO-LIGHT cells. shares compounds with Gli-Sufu block. Gli luciferase reporter. inhibition, % at 5 µM. hit rate 40% among 2,500;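 active = mean inhibition at 5 µM reaching about 45%, limit read from the data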;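 also: plate controls were DMSO-treated cells for no effect and wells lacking cells for full effect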
SufuKO cytotox: cytotoxicity in Sufu-KO-LIGHT cells, confirmation, cytotoxicity control for Gli-SUFU antagonist project, cell-based, ATP luminescence, single concentration. shares compounds with Gli-Sufu block. cytotoxicity, % at 5 µM. hit rate 32% among 2,500. AID 651994, 2013;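 active = mean cytotoxicity at 5 µM above about 25%, limit read from the data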;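 also: cells exposed to compound overnight for roughly 16 to 18 hours; plate controls were DMSO wells with cells for no effect and medium without cells for full effect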
Wnt3a cs: Wnt3a reporter signal inhibition, confirmation, counter-screen for Gli-SUFU antagonist project, Wnt-LIGHT cells, luminescence, single concentration | shares compounds with Gli-Sufu block | Wnt3a-driven luciferase reporter | inhibition, % at 6.25 µM | hit rate 20% among 2,500 | AID 651995, 2013;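 active = mean inhibition above about 25%, limit read from the data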
Gal4-VP16 ctr: Gal4-VP16 luciferase reporter inhibitors, counter-screen for COUP-TFII antagonist project, cell-based, luminescence, HEK293 | shares compounds with NR2F2 inh | inhibition, % at 8.5 µM | hit rate 25% among 2,500 | AID 687007, 2013; in the data active = inhibition above about 13%
COUP-TFII conf: NR2F2 transcriptional activity inhibitors, confirmation, cell-based, luciferase reporter, HEK293, triplicate; shares compounds with NR2F2 inh; HEK293 NGFI-A luciferase reporter, luminescence; inhibition, % at 8.5 µM; hit rate 45% among 2,500;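 active = mean inhibition over three repeats above a set limit taken from the earlier primary screen, cut at about 38% in these data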;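 also: 100% = cells given the luciferase reporter alone without the COUP-TF2 vector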
* marks the source's active call; other numbers are inactive results; · = no result shown; ! = repeats disagree. A selection: hits, their analogues and other compounds. The true share with any hit is near 1.3%.

SMILES	NCOA2 inhibitor	NR5A2 inv ag	NCOA1 inh	NR2F2 inh	NCOA3 inh	Gli-Sufu block	Gli antag conf	SufuKO cytotox	Wnt3a cs	Gal4-VP16 ctr	COUP-TFII conf
Nc1nc(SCC(=O)Nc2cccc(Oc3ccccc3)c2)n[nH]1	-17.7	1.6	-19.3	-27.0	-2.2	53.5	20.2	2.4	-5.5	·	·
C=CCN1C(=O)[C@@H](CC(=O)NCc2cccs2)[C@]2(C(=O)OC)CCCCC=C12	-3.1	·	·	2.7	·	·	·	·	·	·	·
C[n+]1c2n(c3ccccc31)N=C(c1ccccc1)CS2	14.1	28.7	1.0	39.6*	18.3	60.1*	71.6*	28.3*	-13.5	-1.0	46.6*!
c1ccc(-c2csc3ncnc(NCC4COc5ccccc5O4)c23)cc1 (centres undefined)	31.5	55.6	14.6	65.2*	38.6	84.5*	88.4*	45.0*	26.2*	15.9*	82.5*
CCOc1ccc(S(=O)(=O)NCc2ccncc2)cc1	10.3	47.5	9.1	70.2*	5.5	82.1*	79.2*	37.3*	47.0*	3.3	62.8*
O=C(Cn1nc(-c2ccccc2)ccc1=O)NCCc1ccccc1F	-16.9	·	·	-0.4	·	·	·	·	·	·	·
c1ccc2c(c1)ccc1ccccc12	8.1	-9.8	-12.0	-5.7	-8.4	1.4	·	·	·	·	·
CCN(C(=O)c1ccc(C(C)(C)C)cc1)c1nnc(Cn2nnc3ccccc32)s1	20.8	33.1	4.3	75.9*	30.6	60.6*	60.7*	33.4*	41.6*	13.3*	72.3*
Clc1ccc(-n2ncc3c(NCCN4CCOCC4)ncnc32)cc1	37.1	43.2	42.0	55.6*	57.9	53.9	66.3*	17.6	58.7*	-29.1	48.2*
COc1ccc(CCNc2c(C)c(C)nc3ncnn23)cc1	15.6	44.4	30.6	65.6*	26.7	72.4*	70.5*	45.3*	28.3*	-1.8	52.0*
O=C(Nc1ccncc1)c1cccc(S(=O)(=O)N2CCc3ccccc32)c1	-3.8	33.8	26.4	60.8*	16.5	55.9*	55.1*	18.7	39.8*	0.0	44.8*
C=CCN1C(=O)[C@]2(OCCC=C[C@H]2C)c2cc(OC)ccc21	-2.8	·	·	-4.7	·	·	·	·	·	·	·
CC1CCCN(CCOc2cccc(Oc3ccccc3)c2)C1 (centres undefined)	18.5	2.9	-15.8	-12.5	0.2	51.0	27.4	9.2	-14.4	·	·
COc1ccc(-c2cn(-c3ccccc3)c3[n+]2CCS3)cc1	13.7	44.0	22.1	50.5*	34.4	80.7*	82.5*	33.1*	30.4*	3.8	34.2
CN1C(=O)CC(N2CCN(c3ccc(Cl)cc3)CC2)C1=O (centres undefined)	-3.2	10.3	-11.2	-6.4	11.9	-1.0	·	·	·	·	·
O=C(Nc1ccccc1)C1CCN(c2nccs2)CC1	-9.6	-4.0	-11.2	-5.9	18.8	5.5	·	·	·	·	·
CCc1ccc(CN(C)C(=O)c2cc(COc3cccc4cnccc34)on2)cc1	17.7	37.3	14.5	66.4*	33.7	64.8*	61.7*	25.1*	-1.7	-7.2	57.5*
Cc1ncoc1C(=O)NC1CCCc2c1cnn2-c1ccc(C(C)(C)C)cc1 (centres undefined)	15.7	35.9	22.1	60.3*	40.9	51.8	45.1*	23.1	5.8	6.8	65.3*
Cc1sc2ncnc(NCC3COc4ccccc4O3)c2c1C (centres undefined)	23.7	42.1	25.6	76.0*	30.0	76.7*	72.0*	34.1*	16.6	-3.5	61.6*
Nc1nonc1C(=O)NCCNCc1cc(Br)ccc1OCc1ccccc1F	17.4	12.1	3.3	65.7*	15.4	51.0	44.2	34.2*	2.2	19.2*	25.7
Nc1ncnc2c1ncn2[C@@H]1O[C@H](CO)[C@@H](O)[C@H]1O	-2.4	12.3	5.1	-16.9	8.6	-17.2	·	·	·	·	·
Cc1ccc(C(=O)C2CCN(CC(=O)NCc3cccs3)CC2)cc1	-28.4	·	·	21.0	·	·	·	·	·	·	·
Cc1cc(C)c2c(ccc3ccccc32)n1	-29.0	-8.2	-4.7	-2.5	-9.8	5.6	·	·	·	·	·
Cc1ccc2c(c1)[nH]c1c(N3CCN(Cc4ccccc4)CC3)ncnc12	3.2	22.5	14.1	66.7*	20.5	68.2*	62.6*	30.1*	6.6	0.1	40.0*
CC1(C)CC(N2CCCC2)=CC(=[N+]2CCCC2)C1	25.9	48.8	34.3	47.0*	-1.3	81.9*	85.5*	34.2*	34.9*	3.6	27.4
Cc1c(C(=O)NCc2ccc3c(c2)OCO3)sc(=O)n1Cc1ccc(S(=O)(=O)N(C)C)cc1	16.7	37.1	2.6	24.0	20.3	·	·	·	·	·	·
Cc1ccc(/C=C2/SC(=S)N(CCCC(=O)Nc3ccc(O)cc3)C2=O)cc1	84.6*	41.1	42.3	70.0*	36.2	62.1*	67.1*	26.3*	35.3*	-78.2	-12.9
Cc1cccc(-n2ncc3c(N(C)C4CCCCC4)ncnc32)c1	62.5*	76.8*	81.2*	87.2*	81.3*	55.6*	76.4*	68.9*	99.0*	48.6*	92.3*
Cc1ccc(S(=O)(=O)c2cccc(S(=O)(=O)N3CCOCC3)c2)cc1S(=O)(=O)N1CCOCC1	7.3	-2.0	-5.9	-5.4	3.8	10.6	·	·	·	·	·
O=C(c1ccc(CSc2nc3ccncc3[nH]2)cc1)N1CCN(c2cccc(Cl)c2)CC1	7.4	10.1	17.5	78.2*	3.2	58.3*	67.2*	42.3*	8.1	11.7	50.8*

Screening data deposited in PubChem by several laboratories.
